Screens: PubChem, National Center for Advancing Translational Sciences (NCATS)
D2 PAM-1 – HTS Assay for Positive Allosteric Modulators of the Human D2 Dopamine Receptor: Primary Screen for Potentiators | D(2) dopamine receptor (Homo sapiens), P14416 | potentiation, % at 10 µM | HEK293 T-REx D2, calcium flux, EC20 dopamine potentiation | 340,000 compounds, 0.34% hits;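 active means potentiation over 3 SD above the plate norm, cut at about 30% in these data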
Target sequence (P14416 whole entry, looked up): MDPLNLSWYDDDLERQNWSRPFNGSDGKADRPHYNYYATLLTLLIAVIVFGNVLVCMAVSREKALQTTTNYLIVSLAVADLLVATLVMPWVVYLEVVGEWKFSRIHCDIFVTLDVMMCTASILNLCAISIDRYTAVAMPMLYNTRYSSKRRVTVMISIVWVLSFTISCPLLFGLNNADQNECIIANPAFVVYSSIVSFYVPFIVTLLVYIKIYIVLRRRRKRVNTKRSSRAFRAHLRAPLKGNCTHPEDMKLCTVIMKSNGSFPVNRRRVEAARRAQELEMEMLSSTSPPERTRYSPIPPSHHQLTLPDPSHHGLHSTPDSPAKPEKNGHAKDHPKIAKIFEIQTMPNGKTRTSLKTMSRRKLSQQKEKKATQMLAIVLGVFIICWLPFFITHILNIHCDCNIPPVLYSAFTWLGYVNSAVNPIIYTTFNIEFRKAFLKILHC
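Primary screen. Calcium kinetics in induced HEK293 T-REx D2 cells: compound pre-addition 180 s, EC20 dopamine, 180 s more.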
D2 ag-1 – HTS Assay for Allosteric Agonists of the Human D2 Dopamine Receptor: Primary Screen for Agonists. HEK293 T-REx D2 cells, calcium flux agonist mode. 340,000 compounds, 0.53% hits. activation, % at 2 µM. D(2) dopamine receptor (Homo sapiens), P14416. AID 485358, 2010;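 active means activation over 3 SD above normal in the single-dose calcium agonist read, cut at about 30% in these data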
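Tetracycline-induced HEK293 Trex cells with D2 receptor force-coupled to calcium signaling, plated overnight at 30 C and loaded with no-wash calcium dye. Calcium flux read kinetically for 180 s after compound addition; responses flag agonists.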
D2 PAM-2 – Beta-Arrestin HTS for Positive Allosteric Modulators of the Human D2 Dopamine Receptor: Potentiators; AID 624464, 2012; DiscoveRx D2 beta-arrestin cells, luminescence, 90 min; 100% = 57 uM dopamine signal; potentiation, % (no concentration beside the values); D(2) dopamine receptor (Homo sapiens), P14416; 360,000 compounds, 0.23% hits; in the data active means potentiation above about 50%
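PathHunter beta-arrestin assay in DiscoveRx D2 cells. Compounds were added with an EC20 of dopamine (50 nM final) for 90 min at 37 deg C. Luminescence was read 1 h after detection reagent, with 57 uM dopamine as the EC100 control.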
D2 ag-2 – Beta-Arrestin HTS for Positive Allosteric Modulators of the Human D2 Dopamine Receptor: Agonists; activation, % (concentration not given with the values); DiscoveRx PathHunter D2 beta-arrestin, luminescence, 90 min; 100% = 57 uM dopamine signal; D(2) dopamine receptor (Homo sapiens), P14416; 360,000 compounds, 0.084% hits; in the data active means activation above about 40%
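DiscoveRx PathHunter D2 beta-arrestin cells (2,100/well) attached overnight, then compound-stimulated 90 min at 37 C in HBSS/10 mM HEPES/0.1% Tween-20 buffer; beta-galactosidase complementation read by luminescence after 1 h at ambient temperature. Dopamine 57 uM final (EC100) as control.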
D2 antag – HTS Assay for Allosteric Antagonists of the Human D2 Dopamine Receptor: Primary Screen for Antagonists; D(2) dopamine receptor (Homo sapiens), P14416; HEK293 TREx D2 cells, calcium flux, dopamine EC80; inhibition, % at 10 µM; 340,000 compounds, 2% hits; in the data active means inhibition above about 30%; inactive means below that, where a call was filed
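Calcium mobilization kinetics were recorded at 1 s intervals in tetracycline-induced HEK293 T-REx D2 cells, first for 180 s after compound addition and then 180 s after EC80 dopamine.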
Hits are given with their value; n = inactive; x = no result given. In the library only some 2.4% were active in any assay of this set; here they are far more common.

SMILES | D2 PAM-1 | D2 ag-1 | D2 PAM-2 | D2 ag-2 | D2 antag
Cc1ccccc1N(CC(=O)O)S(C)(=O)=O | 30.8 | n | n | n | n
COc1cccc(-c2csc(N3CCN(C(=S)Nc4cccc(C)c4)CC3)n2)c1 | n | n | n | n | 86
O=C(NCc1ccccc1CN1CCCC1)C1CCN(C(=O)c2ccc(F)cc2)CC1 | n | n | n | n | n
CCOc1ccc(NC(=S)N2CCN(S(=O)(=O)c3ccccc3)CC2)cc1 | n | 39.4 | n | n | n
CCOC(=O)C1(C)CCCN(C(=O)Cc2ccc3ccccc3c2)C1 (configuration not stated) | x | x | n | n | x
Cc1ccc(C)c(N2CCN(CCCNC(=O)Cn3cc4c(n3)CCCCC4)CC2)c1 | n | n | n | n | 65
CCOC(=O)c1sc(NC(=O)c2ccc(Cl)s2)cc1C | n | n | n | n | n
O=C(c1ccccc1NS(=O)(=O)c1ccc(F)cc1)N1CCOCC1 | n | n | n | n | n
O=C(CCCc1ccccc1)Nc1ccnn1C1CCN(Cc2ccccc2)CC1 | n | n | n | n | 40.7
Cc1ccc(CN2CCC(NC(=O)c3ccccc3)CC2)cc1 | n | n | n | n | 90
CCCCC(=O)Nc1cccc(OCc2cc(=O)n3ccccc3n2)c1 | n | n | x | x | x
CCOC(=O)c1cccc(NC(=O)c2ccc3c(Cl)c4c(nc3c2)CCC4)c1 | n | n | x | x | x
Nn1c(SCC(=O)N2CCCCCC2)nnc1-c1ccncc1 | n | n | n | n | 30
O=C(c1ccc2c3c(cccc13)CC2)C1CCCN(C(=O)c2cc[n+]([O-])cc2)C1 (configuration not stated) | n | n | n | n | n
Cc1ccc(S(=O)(=O)N2CCN(CC(=O)Nc3ccccc3Cl)CC2)cc1 | n | n | n | n | 39.7
COC(=O)[C@H]1[C@H]2C[C@H]3c4[nH]c5ccccc5c4CCN3C[C@H]2CC[C@@H]1O | n | n | n | n | 86.8
CC1(C)CN(Cc2ccccc2)C(=O)[C@H]1CC(=O)Nc1ccc(Br)cc1 | x | x | n | n | x
Cc1cccc(NC2=NCC(=O)N2CCc2ccccc2)c1 | n | n | n | n | 37.3
CN(CCCCN1CCOCC1)Cc1nc(-c2ccc3c(c2)OCO3)no1 | n | n | n | n | n
CC(C(=O)Nc1cc(Cl)cc(Cl)c1)N1CCCC1 (configuration not stated) | n | n | n | n | 89.1
Cc1ccc2c(c1)c1c(c(=O)n(-c3ccccc3)c(=O)n1CC(=O)N1CCCC1)n2C | n | n | x | x | x
CCCCCCOC(=O)C(C#N)c1nc2ccccc2nc1N1CCCCC1 (configuration not stated) | 35.1 | n | n | n | n
Cc1ccc(C(=O)NC2CCCC2)cc1S(=O)(=O)N1CCCCC1 | n | n | n | n | 32
COc1ccc(S(=O)(=O)NC2CCN(Cc3ccccc3)CC2)cc1NC(C)=O | n | n | n | n | n
Cn1c(COc2ccccc2)nnc1SCc1cc(=O)[nH]c2ccccc12 | n | n | n | n | 38.7
SMILES | D2 PAM-1 | D2 ag-1 | D2 PAM-2 | D2 ag-2 | D2 antag
COc1ccc(C2(C)NC(=O)N(CC(=O)Nc3cccnc3Cl)C2=O)cc1 (configuration not stated) | n | n | n | n | n
COC(=O)C1C(O)CCC2CN3CCc4c([nH]c5ccccc45)C3CC21 (configuration not stated) | n | n | n | n | 49.9
Cc1ccccc1-c1noc(-c2ccc(O)cc2)n1 | n | n | n | n | 46
CC(C)=N/N=C1/NC(=O)C(CC(=O)Nc2cc(Cl)ccc2C)S1 (configuration not stated) | n | n | n | n | 46.1
CC(=O)Nc1ccc(S(=O)(=O)N2CCN(CC(=O)N3CCOCC3)CC2)cc1 | n | n | n | n | 37
CC(C)Cn1c(=O)c2sccc2n2c(CCCC(=O)NC3CCCCC3)nnc12 | n | n | x | x | x
COc1ccc(S(=O)(=O)N(C)C)cc1NC(=O)COC(=O)c1nc2nccc(C)n2n1 | n | n | n | n | 40
